Values joined by “and” are separate entries in the source; they are usually repeats but may differ in a detail not shown here. Identical values can stand only once. Records with an inconclusive call do not appear. Active and inactive are the calls of the source. Unless noted, the call rests on the fitted dose curve; in most records, active means well fitted curve in the direction sought with a large enough effect; inconclusive means small, poorly fitted or top-dose-only effect, or another doubt; inactive means no such curve, though single readings can be large; an effect the other way counts as inactive or inconclusive.
How the values were obtained:
[1] = Cell Viability - HUV-EC-C (AID 542); further: on the % scale 0 is the no-effect control and ±100 the full control effect; nearly all actives have a fitted effect of over 35% in size
Summary of the method: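 HUV-EC-C human vascular endothelial cells, 1000/well, exposed to compound for 40 hr at 37 °C in complete medium. Intracellular ATP was read by CellTiter-Glo luminescence. AC50 came from Hill-equation fits of concentration-response data.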

[2] = Cell Viability - LYMP2-026 (AID 989); further: on the % scale 0 is the no-effect control and ±100 the full control effect; nearly all actives have a fitted effect of over 50% in size
Summary of the method: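 Human lymphoblastoid LYMP2-026 cells, 2500/well, exposed to compound 24 h at 37 C in complete medium. Viability as intracellular ATP by CellTiter-Glo luminescence; AC50 from Hill fits of qHTS concentration-response.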

[3] = Cell Viability - LYMP1-002 - Assay at 24 hr (AID 993); further: on the % scale 0 is the no-effect control and ±100 the full control effect
Summary of the method: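 Human lymphoblastoid LYMP1-002 cells (2500/well) treated 24 h at 37 °C; viability as intracellular ATP by CellTiter-Glo luminescence. Tetraoctylammonium bromide as positive control; AC50 from Hill-equation fits of qHTS concentration-response.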

[4] = molecular target: Estrogen receptor (Homo sapiens) (UniProt P03372); experiment: qHTS assay for small molecule antagonists of estrogen receptor alpha signaling (AID 588513; active means well fitted curve in the direction sought with a large enough effect in the signal ratio, with a control signal flat, not every such curve was filed as active; the % refers to the signal ratio; further: on the % scale 0 is the no-effect control and ±100 the full control effect)
Summary of the method: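 Antagonist mode: inhibition of 0.5 nM 17-beta-estradiol-driven beta-lactamase reporter in HEK 293 ER-alpha-UAS-bla cells, 18 h at 37C, CCF4 readout after 2 h at RT. Normalised to estradiol and DMSO; titration fitted to Hill.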

[5] = molecular target: Estrogen receptor (Homo sapiens) (UniProt P03372); experiment: qHTS assay for small molecule agonists of estrogen receptor alpha signaling (AID 588514; calls by dose curve;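 further: 0% = vehicle only and 100% = reference agonist; nearly all actives have a fitted effect of over 70% in size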)
Summary of the method: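 ER-alpha-UAS-bla GripTite HEK293 cells, 5000/well in 2% charcoal/dextran-stripped FBS medium, treated with compound titrations 18 h at 37 C. CCF4 beta-lactamase read by fluorescence after 2 h RT; normalised to 20 nM 17-beta-estradiol (100%) and DMSO (0%), Hill fit for EC50 and efficacy.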

[6] = molecular target: Peroxisome proliferator-activated receptor delta (Homo sapiens) (UniProt Q03181); experiment: qHTS assay for small molecule antagonists of peroxisome proliferator-activated receptor delta signaling (AID 588535; active means well fitted inhibition curve with a large enough effect in the signal ratio, with a control signal flat, not every such curve was filed as active; the % refers to the signal ratio)
Summary of the method: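 Reporter: UAS-bla under PPAR-delta response element, HEK293T host. Medium: 2% charcoal/dextran FBS. Dosing: titration, 18 hrs, 37 C. Detection: CCF4, 2 hrs RT, 405 ex/460 and 530 em.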

[7] = molecular target: Peroxisome proliferator-activated receptor gamma (Homo sapiens) (UniProt P37231); experiment: qHTS assay for small molecule agonists of peroxisome proliferator-activated receptor gamma signaling (AID 588536; active means well fitted curve in the direction sought with a large enough effect in the signal ratio, with a control signal flat, not every such curve was filed as active; the % refers to the signal ratio;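 further: 0% = DMSO basal wells and 100% = rosiglitazone at 2 µM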)
Summary of the method: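 Test agents, titrated, stimulated HEK293 UAS-bla cells overnight (16 h, 37 C). Substrate CCF4 was then added for two hours at room temperature before fluorescence reading.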

[8] = molecular target: Vitamin D3 receptor (Homo sapiens) (UniProt P11473); experiment: qHTS assay for small molecule agonists of vitamin D receptor signaling (AID 588543; calls by dose curve;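 further: 0% = DMSO basal and 100% = reference agonist control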)
Summary of the method: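 Agonist-mode beta-lactamase reporter: HEK293T VDR-UAS-bla cells in charcoal-stripped 2% FBS, compound series 16 h 37 C, CCF4 2 h RT. EC50 from Hill fit, scaled against DMSO and 50 nM calcitriol control.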

[9] = molecular target: Voltage-gated inwardly rectifying potassium channel KCNH2 (Homo sapiens) (UniProt Q12809); experiment: qHTS Assay for Small Molecule Inhibitors of the Human hERG Channel Activity (AID 588834);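 further: lower thallium flux fluorescence means stronger hERG block; nearly all actives have a fitted effect of over 50% in size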; further: potency means the concentration at half of the fitted maximal effect
Summary of the method: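 Kinetic FDSS fluorescence; U2OS + hERG BacMam (~100 virus particles/cell); FluxOR Tl+ flux; ~10 min cpd; AC50 (Hill).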

[10] = qHTS assay for small molecule agonists of the antioxidant response element (ARE) signaling pathway (AID 651741; active means well fitted activation curve with a large enough effect in the signal ratio; the % refers to the signal ratio; further: potency means the concentration at half of the fitted maximal effect; on activation: % of control where 0% means no effect)
Summary of the method: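 Compounds in DMSO are pinned onto HepG2 ARE-bla cells (2,000/well) that were preincubated 5 h; plates stay 16 h at 37 C, then beta-lactamase activity is detected with LiveBLAzer B/G substrate by fluorescence.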

[11] = qHTS assay for small molecule activators of the nuclear factor-kappa B (NF-kB) signaling pathway (AID 651749; active means well fitted activation curve with a large enough effect in the signal ratio; the % refers to the signal ratio; further: series mostly up to about 77 µM; % of control where 0% means no effect); conditions: NF-kB-bla ME-180 cells, beta-lactamase FRET ratio, 16 h; hits give high values
Summary of the method: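 Screening used 2,000 ME-180 reporter cells per well exposed to pinned compound (23 nL) or DMSO; after 16 hr at 37C, beta-lactamase expression under NF-kB control was assessed through FRET.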

[12] = molecular target: Tumor necrosis factor (Homo sapiens) (UniProt P01375); experiment: qHTS assay to identify small molecules that stimulate Tumor Necrosis Factor-alpha (TNF-alpha) secretion (AID 651757; active means well fitted curve in the direction sought with a large enough effect in the signal ratio; the % refers to the signal ratio; further: 0% is about no effect)
Summary of the method: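 THP-1 cells (3000/well) exposed to compounds 17 hrs at 37 C. Secreted TNF-alpha detected by HTRF with cryptate- and XL665-labeled anti-TNF-alpha antibodies after 3 hr at room temperature.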

[13] = molecular target: Nuclear receptor ROR-gamma (Homo sapiens) (UniProt P51449); experiment: qHTS assay for small molecule antagonists of the retinoid-related orphan receptor gamma (ROR-gamma) signaling pathway (AID 651802); further: nearly all actives have a fitted effect of over 60% in size; further: potency means the concentration at half of the fitted maximal effect
Summary of the method: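 CHO cells with TET-inducible ROR-gamma and RORE-luciferase reporter, dosed then doxycycline-induced. After 16 h at 37C, One-Glo luminescence read; decreased signal indicates antagonism.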

[14] = qHTS assay for small molecule antagonists of the retinoid-related orphan receptor gamma (ROR-gamma) signaling pathway - cell viability counter screen (AID 720652; active means well fitted curve in the direction sought with a large enough effect in the repeat runs; an effect the other way counts as inactive or inconclusive;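 further: compound exposure lasted 16 hr before ATP read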; further: potency means the concentration at half of the fitted maximal effect)
Summary of the method: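 CHO cells carrying TET-inducible ROR and RORE-luciferase reporter, plated 5 hr, then dosed with compound plus doxycycline. After 16 hr at 37 C, viability read as intracellular ATP by CellTiter-Glo luminescence.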

[15] = qHTS assay for small molecule activators of the human pregnane X receptor (PXR) signaling pathway (AID 720659; call rule not given here; further: 0% is about no effect)
[16] = Cellular Toxicity (caspase-3) NIH 3T3 (AID 666);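 further: caspase signal read after 16 h compound exposure; 0% = DMSO basal and 100% = 100 µM tamoxifen stimulation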
Summary of the method: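 Mouse NIH 3T3 fibroblasts (1000/well) treated 16 h at 37 C; caspase-3/7 activity measured by Caspase-Glo 3/7 luminescence after 20 min. Normalized to DMSO and 100 uM tamoxifen; AC50 from Hill fits.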

[17] = molecular target: Cytochrome P450 3A4 (Homo sapiens) (UniProt P08684); experiment: qHTS Assay for Inhibitors and Substrates of Cytochrome P450 3A4 (AID 884); further: nearly all actives have a fitted effect of over 50% in size; further: potency means the concentration at half of the fitted maximal effect
Summary of the method: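 20 nM human CYP3A4 with 25 uM Luciferin-PPXE (at KM) in 200 mM KPO4, preincubated 10 min with compound; NADPH regeneration started a 60 min RT reaction. Luciferin detected by luminescence, normalized to 57 uM ketoconazole as full inhibition.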

[18] = MultiTox-Fluor Cytotoxicity Assay - LYMP1-003 - Dead Cells (AID 961); further: nearly all actives have a fitted effect of over 70% in size
Summary of the method: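 LYMP1-003 lymphoblastoid, 2500 cells/well, 5 hr settle then 16 hr cpd at 37 C; MultiTox-Fluor reagent 60 min RT; Ex/Em 485/520 dead-cell signal; norm. DMSO = 0%, 15 uM tetraoctylammonium bromide = 100%; Hill AC50.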

[19] = molecular target: Glucocorticoid receptor (Homo sapiens) (UniProt P04150); experiment: qHTS assay for small molecule antagonists of glucocorticoid receptor signaling (AID 588533; active means well fitted inhibition curve with a large enough effect in the signal ratio, with a control signal flat, not every such curve was filed as active; the % refers to the signal ratio;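 further: cells stimulated with 2 nM dexamethasone as agonist; on the % scale 0 is the no-effect control and ±100 the full control effect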)
Summary of the method: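 Antagonist-mode qHTS: compound titrations added to GRE-bla HeLa cells, then dexamethasone 2 nM final; 18 h, 37 C. CCF4 FRET fluorescence normalized to dexamethasone and DMSO; IC50 from Hill fit.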

[20] = molecular target: Glucocorticoid receptor (Homo sapiens) (UniProt P04150); experiment: qHTS assay for small molecule agonists of glucocorticoid receptor signaling (AID 588532; active means well fitted curve in the direction sought with a large enough effect in the signal ratio, with a control signal flat; the % refers to the signal ratio;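 further: 100% = dexamethasone at 0.1 µM and 0% = DMSO only wells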); conditions: HeLa MMTV-bla, beta-lactamase ratio, agonist, 18 h; hits give high values; percent of dexamethasone control, DMSO zero
Summary of the method: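 MMTV-bla HeLa, beta-lactamase reporter; medium with 1% charcoal/dextran-stripped FBS; cpds up to 92 uM, 18 h, 37 C; CCF4 readout 460/530 nm; Hill fit → EC50, efficacy vs 0.1 uM dexamethasone = 100%.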

Chain of Glucocorticoid receptor (Homo sapiens) (P04150 whole entry, looked up): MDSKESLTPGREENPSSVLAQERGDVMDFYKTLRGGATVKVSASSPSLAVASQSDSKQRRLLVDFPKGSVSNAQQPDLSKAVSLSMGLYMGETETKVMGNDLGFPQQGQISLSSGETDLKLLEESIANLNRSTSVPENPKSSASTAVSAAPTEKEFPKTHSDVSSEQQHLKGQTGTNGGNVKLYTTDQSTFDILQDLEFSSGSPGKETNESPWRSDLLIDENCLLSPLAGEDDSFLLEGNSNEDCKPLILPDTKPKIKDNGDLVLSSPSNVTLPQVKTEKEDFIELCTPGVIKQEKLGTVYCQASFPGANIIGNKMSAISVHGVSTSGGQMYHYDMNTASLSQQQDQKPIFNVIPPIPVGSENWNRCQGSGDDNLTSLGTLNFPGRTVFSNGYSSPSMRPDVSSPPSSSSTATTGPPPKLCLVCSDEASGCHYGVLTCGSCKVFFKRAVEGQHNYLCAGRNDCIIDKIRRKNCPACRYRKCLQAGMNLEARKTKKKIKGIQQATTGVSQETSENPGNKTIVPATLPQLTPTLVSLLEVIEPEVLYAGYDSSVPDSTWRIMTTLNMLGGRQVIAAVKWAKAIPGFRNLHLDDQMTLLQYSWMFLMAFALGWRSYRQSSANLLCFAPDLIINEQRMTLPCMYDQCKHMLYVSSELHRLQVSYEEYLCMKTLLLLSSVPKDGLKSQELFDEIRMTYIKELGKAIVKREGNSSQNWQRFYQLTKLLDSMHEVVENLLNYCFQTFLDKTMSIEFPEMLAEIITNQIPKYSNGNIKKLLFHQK
Chain of Nuclear receptor ROR-gamma (Homo sapiens) (P51449 whole entry, looked up): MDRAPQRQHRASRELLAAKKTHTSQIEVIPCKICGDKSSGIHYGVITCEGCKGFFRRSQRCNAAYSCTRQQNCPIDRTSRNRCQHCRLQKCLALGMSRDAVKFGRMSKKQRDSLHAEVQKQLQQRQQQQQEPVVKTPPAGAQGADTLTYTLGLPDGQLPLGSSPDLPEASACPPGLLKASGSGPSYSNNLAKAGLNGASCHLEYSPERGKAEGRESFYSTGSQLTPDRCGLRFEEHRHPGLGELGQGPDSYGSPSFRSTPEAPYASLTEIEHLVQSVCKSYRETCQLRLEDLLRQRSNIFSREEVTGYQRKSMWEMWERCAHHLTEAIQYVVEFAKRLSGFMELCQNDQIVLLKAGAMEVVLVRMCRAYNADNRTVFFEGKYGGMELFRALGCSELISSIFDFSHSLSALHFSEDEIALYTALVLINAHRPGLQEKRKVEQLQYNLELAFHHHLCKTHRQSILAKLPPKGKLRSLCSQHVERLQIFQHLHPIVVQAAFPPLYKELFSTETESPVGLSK
Chain of Peroxisome proliferator-activated receptor delta (Homo sapiens) (Q03181 whole entry, looked up): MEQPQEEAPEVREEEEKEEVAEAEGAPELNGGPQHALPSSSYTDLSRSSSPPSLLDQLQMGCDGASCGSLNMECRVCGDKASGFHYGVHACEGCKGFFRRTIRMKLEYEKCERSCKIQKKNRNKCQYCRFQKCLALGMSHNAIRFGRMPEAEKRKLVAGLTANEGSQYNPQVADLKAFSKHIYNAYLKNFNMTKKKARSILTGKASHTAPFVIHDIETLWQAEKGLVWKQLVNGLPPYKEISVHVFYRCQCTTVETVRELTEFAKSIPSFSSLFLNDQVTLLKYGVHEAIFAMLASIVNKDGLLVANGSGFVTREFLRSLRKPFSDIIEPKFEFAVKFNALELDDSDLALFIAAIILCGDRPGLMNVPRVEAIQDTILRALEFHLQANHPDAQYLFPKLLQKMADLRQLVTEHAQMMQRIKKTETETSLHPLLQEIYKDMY
Chain of Voltage-gated inwardly rectifying potassium channel KCNH2 (Homo sapiens) (Q12809 whole entry, looked up): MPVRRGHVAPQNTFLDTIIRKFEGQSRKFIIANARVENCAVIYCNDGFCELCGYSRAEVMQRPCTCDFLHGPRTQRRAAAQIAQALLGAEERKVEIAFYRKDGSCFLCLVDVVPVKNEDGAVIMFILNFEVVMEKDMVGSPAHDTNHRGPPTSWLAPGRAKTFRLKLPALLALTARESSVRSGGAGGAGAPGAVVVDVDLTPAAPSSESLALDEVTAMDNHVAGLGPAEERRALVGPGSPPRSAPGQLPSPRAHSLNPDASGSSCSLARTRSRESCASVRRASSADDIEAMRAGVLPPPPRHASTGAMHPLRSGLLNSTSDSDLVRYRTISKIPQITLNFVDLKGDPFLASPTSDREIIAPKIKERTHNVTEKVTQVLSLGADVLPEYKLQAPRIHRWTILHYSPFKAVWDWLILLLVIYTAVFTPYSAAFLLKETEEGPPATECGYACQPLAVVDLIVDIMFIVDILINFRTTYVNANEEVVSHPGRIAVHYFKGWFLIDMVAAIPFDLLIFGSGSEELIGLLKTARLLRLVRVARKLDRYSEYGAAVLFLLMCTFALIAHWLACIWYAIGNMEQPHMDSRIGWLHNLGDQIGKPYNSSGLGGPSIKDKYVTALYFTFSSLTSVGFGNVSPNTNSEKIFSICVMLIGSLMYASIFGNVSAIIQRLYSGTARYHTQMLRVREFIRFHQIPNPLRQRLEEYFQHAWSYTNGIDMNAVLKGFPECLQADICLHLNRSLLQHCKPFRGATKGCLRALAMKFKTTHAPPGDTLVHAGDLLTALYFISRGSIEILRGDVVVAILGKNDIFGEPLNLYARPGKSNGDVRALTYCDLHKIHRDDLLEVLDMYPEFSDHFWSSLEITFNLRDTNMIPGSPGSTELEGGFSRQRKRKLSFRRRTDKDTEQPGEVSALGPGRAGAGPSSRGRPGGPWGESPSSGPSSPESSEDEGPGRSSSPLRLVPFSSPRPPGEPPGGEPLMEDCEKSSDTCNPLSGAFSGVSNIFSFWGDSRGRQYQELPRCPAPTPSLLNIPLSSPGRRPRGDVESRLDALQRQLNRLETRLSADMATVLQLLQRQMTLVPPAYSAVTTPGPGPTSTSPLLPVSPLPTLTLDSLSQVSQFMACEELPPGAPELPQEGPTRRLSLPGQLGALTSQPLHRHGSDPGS
Chain of Vitamin D3 receptor (Homo sapiens) (P11473 whole entry, looked up): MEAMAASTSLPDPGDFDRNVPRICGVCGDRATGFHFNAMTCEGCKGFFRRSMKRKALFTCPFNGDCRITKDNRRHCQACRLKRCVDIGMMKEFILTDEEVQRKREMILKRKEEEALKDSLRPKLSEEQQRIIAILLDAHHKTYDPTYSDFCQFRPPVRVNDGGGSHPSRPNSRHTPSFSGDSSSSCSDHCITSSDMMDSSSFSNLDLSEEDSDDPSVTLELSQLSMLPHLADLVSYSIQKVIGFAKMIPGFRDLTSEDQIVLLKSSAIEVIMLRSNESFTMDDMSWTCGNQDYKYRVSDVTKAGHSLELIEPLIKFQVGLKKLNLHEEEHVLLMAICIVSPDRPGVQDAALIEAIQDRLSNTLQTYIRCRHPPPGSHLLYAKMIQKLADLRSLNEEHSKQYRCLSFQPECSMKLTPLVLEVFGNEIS
Chain of Cytochrome P450 3A4 (Homo sapiens) (P08684 whole entry, looked up): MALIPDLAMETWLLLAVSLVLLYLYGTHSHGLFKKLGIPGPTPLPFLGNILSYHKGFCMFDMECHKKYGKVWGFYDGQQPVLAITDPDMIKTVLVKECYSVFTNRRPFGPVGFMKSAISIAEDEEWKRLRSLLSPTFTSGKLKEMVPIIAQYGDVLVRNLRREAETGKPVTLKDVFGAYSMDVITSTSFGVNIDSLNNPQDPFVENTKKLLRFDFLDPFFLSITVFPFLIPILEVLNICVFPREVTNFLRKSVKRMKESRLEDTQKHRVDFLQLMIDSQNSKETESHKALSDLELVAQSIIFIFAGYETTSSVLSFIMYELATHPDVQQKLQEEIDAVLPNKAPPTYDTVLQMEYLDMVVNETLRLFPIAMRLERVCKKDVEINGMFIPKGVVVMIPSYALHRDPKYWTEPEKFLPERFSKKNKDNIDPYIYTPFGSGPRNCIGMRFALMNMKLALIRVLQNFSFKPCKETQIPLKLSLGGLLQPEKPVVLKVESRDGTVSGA
Chain of Estrogen receptor (Homo sapiens) (P03372 whole entry, looked up): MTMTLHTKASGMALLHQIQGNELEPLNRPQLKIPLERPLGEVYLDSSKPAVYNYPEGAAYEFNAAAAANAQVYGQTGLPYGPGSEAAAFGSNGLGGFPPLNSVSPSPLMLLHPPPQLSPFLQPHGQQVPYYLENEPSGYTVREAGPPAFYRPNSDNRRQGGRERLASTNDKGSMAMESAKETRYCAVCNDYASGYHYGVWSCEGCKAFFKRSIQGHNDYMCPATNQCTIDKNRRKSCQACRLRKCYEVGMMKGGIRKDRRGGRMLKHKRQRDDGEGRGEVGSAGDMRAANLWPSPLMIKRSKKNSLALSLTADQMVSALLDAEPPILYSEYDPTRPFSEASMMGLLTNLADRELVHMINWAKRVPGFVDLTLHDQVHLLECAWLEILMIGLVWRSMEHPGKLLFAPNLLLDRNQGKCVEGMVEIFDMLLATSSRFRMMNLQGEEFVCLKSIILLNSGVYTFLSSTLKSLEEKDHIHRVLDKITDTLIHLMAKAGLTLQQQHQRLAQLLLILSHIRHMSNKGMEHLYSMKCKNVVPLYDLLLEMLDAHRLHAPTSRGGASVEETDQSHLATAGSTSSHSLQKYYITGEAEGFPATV
Chain of Tumor necrosis factor (Homo sapiens) (P01375 whole entry, looked up): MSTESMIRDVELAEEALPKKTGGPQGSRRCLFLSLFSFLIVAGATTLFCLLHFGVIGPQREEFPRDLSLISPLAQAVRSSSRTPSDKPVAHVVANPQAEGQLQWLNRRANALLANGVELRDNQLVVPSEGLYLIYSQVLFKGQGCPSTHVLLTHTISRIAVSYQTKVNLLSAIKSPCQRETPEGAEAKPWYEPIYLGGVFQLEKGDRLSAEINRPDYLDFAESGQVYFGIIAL

CCNC(=S)NCC
inactive: Potency [1] | Potency [2] | Potency [3] | outcome [4] | Potency [5] | outcome [6] | outcome [7] | Potency [8] | Potency [9] | Potency [10] | activation [11] 0.201% | Potency [12] | Potency [13] | Potency [14] | outcome [15]

C/C=C1/C(=O)C[C@H]2[C@@H]3CCC4=CC(=O)CC[C@]4(C)[C@H]3CC[C@]12C
active: Potency [10] 3.76 µM | Potency [13] 47.3 µM
inactive: Potency [1] | outcome [16] | Potency [17] | Potency [12]

COc1cc(-c2ccc(N=C=O)c(OC)c2)ccc1N=C=O
inactive: outcome [16] | Potency [18] | Potency [3] | Potency [8] | Potency [9] | Potency [14] | outcome [15]
active: Potency [17] 12.6 µM | Potency [10] 2.37 µM

CCOC(=O)C1OC1c1ccccc1 (stereo unspecified)
inactive: Potency [1] | Potency [17] | Potency [18] | Potency [2] | Potency [3] | Potency [19] | outcome [6] | outcome [7] | Potency [8] | activation [11] 0.437% | Potency [12] | Potency [13] | Potency [14] | outcome [15]

OC1CCCCC1
inactive: Potency [1] | Potency [17] | Potency [3] | outcome [4] | Potency [5] | activation [20] -3.35% | outcome [6] | outcome [7] | Potency [8] | Potency [9] | Potency [10] | Potency [12] | Potency [13] | Potency [14] | outcome [15]

C=CC1CO1 (stereo unspecified)
inactive: Potency [1] | Potency [17] | Potency [18] | Potency [2] | Potency [3] | activation [20] -10.4% | Potency [19] | outcome [7] | Potency [8] | Potency [9] | Potency [10] | activation [11] 0.488% | Potency [12] | Potency [13] | Potency [14] | outcome [15]

C[C@@H]1CC2(OC(O)[C@]3(C)O[C@H]23)O[C@H]2C[C@@]3(C)[C@@H]4CC[C@H]5C(C)(C)C(O[C@@H]6OC[C@@H](O)[C@H](O)[C@H]6O)CC[C@@]56C[C@@]46CC[C@]3(C)[C@@H]12 (stereo partly specified)
inactive: Potency [1] | Potency [17] | Potency [18] | activation [20] 1.76% | Potency [9] | activation [11] -2.65% | Potency [12] | outcome [15]
active: Potency [13] 33.5 µM

Nc1cc([N+](=O)[O-])ccc1O
active: Potency [10] 29.8 µM and 12.2 µM | Potency [13] 23.7 µM
inactive: Potency [1] | Potency [17] | Potency [2] | Potency [3] | activation [20] -3.65% and -4.48% | Potency [19] | outcome [6] | outcome [7] | Potency [8] | Potency [9] | activation [11] -0.245% and -0.938% | Potency [14] | outcome [15]

Oc1ccc2c(c1)OCO2
inactive: Potency [1] | outcome [16] | Potency [18] | Potency [3] | outcome [4] | Potency [5] | activation [20] -0.95% | Potency [19] | Potency [8] | Potency [9] | Potency [10] | Potency [12] | Potency [13] | Potency [14] | outcome [15]

O=[N+]([O-])c1ccccc1Nc1ccccc1
active: Potency [9] 35.5 µM
inactive: Potency [1] | outcome [16] | Potency [17] | Potency [18] | Potency [2] | Potency [3] | outcome [4] | Potency [5] | Potency [19] | outcome [7] | Potency [8] | Potency [12] | Potency [14] | outcome [15]

CC(=O)c1ccc(Cl)c(Cl)c1Cl
inactive: Potency [1] | outcome [16] | Potency [17] | Potency [18] | Potency [2] | Potency [3] | outcome [4] | Potency [5] | activation [20] 1.81% | Potency [19] | outcome [7] | Potency [8] | Potency [9] | activation [11] -0.287% | Potency [12] | Potency [14] | outcome [15]

CC(C)S
inactive: Potency [1] | Potency [3] | outcome [4] | Potency [5] | activation [20] 2.41% | Potency [19] | outcome [6] | outcome [7] | Potency [8] | Potency [9] | activation [11] -0.169% | Potency [12] | Potency [14] | outcome [15]

C/C=C/C=C/C=O
inactive: Potency [1] | Potency [17] | Potency [3] | outcome [4] | Potency [5] | activation [20] -0.282% | outcome [6] | Potency [8] | Potency [9] | activation [11] -1.3% | Potency [12] | outcome [15]
active: Potency [10] 37.6 µM | Potency [14] 29.8 µM

CCC(Cl)CC(Cl)C(Cl)C(Cl)C(Cl)C(C)Cl (stereo unspecified)
active: Potency [10] 66.8 µM
inactive: Potency [1] | Potency [18] | Potency [3] | outcome [4] | Potency [5] | activation [20] 4.73% | outcome [6] | activation [11] 0.226% | Potency [12]

c1ccc(CSCc2ccccc2)cc1
inactive: Potency [1] | activation [20] -4.65% | Potency [19] | outcome [6] | outcome [7] | Potency [8] | Potency [10] | activation [11] -0.1% | Potency [12] | Potency [13] | Potency [14] | outcome [15]

c1ccncc1
inactive: outcome [16] | Potency [17] | Potency [18] | Potency [2] | Potency [3] | outcome [4] | Potency [5] | outcome [7] | Potency [8] | Potency [9] | Potency [10] | activation [11] 0.644% | Potency [12] | Potency [13] | Potency [14] | outcome [15]

C1CCCNCC1
inactive: Potency [17] | Potency [2] | Potency [3] | outcome [4] | Potency [5] | activation [20] 8.29% | Potency [19] | outcome [6] | outcome [7] | Potency [9] | Potency [10] | Potency [12] | Potency [13] | Potency [14] | outcome [15]

c1ccc(COCc2ccccc2)cc1
inactive: outcome [16] | Potency [17] | Potency [18] | outcome [4] | Potency [5] | Potency [19] | outcome [7] | Potency [8] | Potency [9] | Potency [10] | activation [11] 0.253% | Potency [12] | Potency [13] | Potency [14]

From PubChem BioAssay (NCATS)
